Reference: PubChem BioAssay (NCI)
The panel holds about 83,000 compounds, 20% with a hit somewhere; the sample as a whole holds those more often.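 Results are percent growth after 48 hours of single-concentration exposure. 100 means growth as in untreated cells, lower positive values show inhibition; negative values down to -100 show cell death.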 Unmarked numbers belong to inactive results. Calls of active or inactive are those of the source. Rule for the calls: active = growth percent below 10; inactive = the rest.

The compounds below were run on HT29 colon (assay: NCI-60 one-dose screen, 48 h (100 = growth as untreated, 0 = no growth, -100 = all killed)). Conditions: 10 µM unless noted.

SMILES | growth
[O-]/[N+](=C\c1ccccc1)CC1(O)CCCCC1 | 102%
CC(=O)O[C@H]1[C@H](CC#CC#CC[C@@H]2C[C@]3(C)[C@H]4CC=C5[C@H]6[C@@H](C)[C@H](C)CC[C@]6(C(=O)NCCCCCCCCN)CC[C@@]5(C)[C@]4(C)CC[C@H]3C(C)(C)[C@H]2OC(C)=O)C[C@]2(C)[C@H]3CC=C4[C@H]5[C@@H](C)[C@H](C)CC[C@]5(C(=O)NCCCCCCCCN)CC[C@@]4(C)[C@]3(C)CC[C@H]2C1(C)C | 98.2%
N#Cc1c(N)c(C(=O)c2ccc3c(c2)OCCO3)n2c1CCCC2 | 5.44% (active)
Cc1c(O)c(=O)n(-c2ccccc2)n1C | 103%
COc1ccc2[nH]c(O)c(/C=c3/ccc4c(c3)N=C(c3ccc(C(F)(F)F)cc3)N=4)c2c1 | 80%
COc1ccc(/C=C/C(=O)c2ccc(NC(=O)CSc3nnc(-c4ccc(OC)cc4)n3-c3ccccc3)cc2)cc1 | 103%
N=C(N)c1ccc(-c2ccc(-c3cc(Cl)cc(Cl)c3)o2)nc1 | -81.7% (active)
CN(C)c1ccc(N2Cc3ccccc3OC3=C2C(=O)c2c(O)ccc(O)c2C3=O)cn1 | -50.8% (active)
COc1ccccc1/C=N\NC(=S)Nc1ccc(F)cc1 | 46.9%
FC(F)(F)C1=NNC(c2ccc3ccccc3c2)=NN1 | 107%
CCCC(CCC)NCC(O)c1cc(-c2ccc(C(F)(F)F)cc2)nc(C(F)(F)F)c1 (stereo not drawn) | -74% (active)
CCOC(=O)c1c(NC(=O)c2ccccc2)sc2c(O)c(CN(CC)CC)ccc12 | 2.28% (active)
CCOC(C)(c1ccc(Cl)cc1)C1CCNCC1 (stereo not drawn) | 85.2%
O=S(=O)(NCC[C@@H]1C[C@H]1c1ccc2ccccc2c1)c1ccc(C(F)(F)F)cc1 | 92.7%
CC(CN1CCN(C)CC1)CN1c2ccccc2Sc2ccc(C(F)(F)F)cc21 (stereo not drawn) | -49.9% (active)
NC(=S)N/N=C(/c1cccs1)C1CC1 | 58.4%
COc1cc(C2Nc3ccccc3S2)cc(CN2CCOCC2)c1O (stereo not drawn) | 93.4%
O=[N+]([O-])c1cccc([I+]c2ccccc2)c1 | 27.3%
C=CCn1c(SCC(=O)Nc2ccc(/C(C)=N\O)cc2)nnc1-c1cc(-c2ccccc2)nc2ccccc12 | 49.9%
C=CC[C@]1(O)CC[C@H]2[C@@H]3CCc4cc(O)ccc4[C@H]3CC[C@@]21C | 91.2%

SMILES | growth
CC(=O)c1c(O)c(C)c(O)c2c1OC1=CC(=O)/C(=C(/C)N)C(=O)C12C (stereo not drawn) | 65.1%
COc1c(B(O)O)cccc1-c1nc2c(F)cc3n[nH]c(C)c3c2c2c1CCCC2 | 17%
CCCCNCC(O)c1cc(-c2ccc(C(F)(F)F)cc2)nc(-c2ccc(C(F)(F)F)cc2)c1 (stereo not drawn) | -77% (active)
Oc1[nH]c2ccc(Cl)cc2c1/C=c1/ccc2c(c1)N=C(c1ccc(F)cc1)N=2 | 62.4%
COc1ccc(C(=O)c2c(N)nc3n2CCCC3)cc1OC | 94.7%
CCOC(=O)Nc1ccc2nc(-c3cscn3)[nH]c2c1 | 14.8%
CCOC(=O)C(Nc1ccccc1)C(=O)OCC | 106%
CN1CCN(Cc2ccc(NC(=O)c3cncc(C#Cc4ncc5ccccn45)c3)cc2C(F)(F)F)CC1 | 5.13% (active)
COS(=O)(=O)CCN(CCOS(C)(=O)=O)S(C)(=O)=O | 85.4%
O=C(c1ccccc1)N(CCCCl)C(=O)N(CCCCl)C(=O)c1ccccc1 | 82.1%
OC(c1cc2cc(Cl)ccc2c2cc(C(F)(F)F)ccc12)C1CCCCN1 (stereo not drawn) | -87.3% (active)
CC(C)CC(NC(=O)C(CCCN=C(N)N)NC(=O)OCc1ccccc1)C(=O)NC(CNC(=O)/C=C/c1ccccc1)C(C)C (stereo not drawn) | 109%
CCn1c(CN2CCN(Cc3ccccc3)CC2)nc2cc(NC(=O)c3cccs3)ccc21 | -55.6% (active)
COc1cc(C)cc2oc3oc(=O)c(-c4csc(-c5cc6ccccc6oc5=O)n4)cc3c(=O)c12 | 110%
OC(c1cc2c(Cl)cc(Cl)cc2c2cc(C(F)(F)F)ccc12)C1CCCCN1 (stereo not drawn) | -80.5% (active)
N#CC1=C(N)Oc2nc[nH]c(=O)c2C1c1cccs1 (stereo not drawn) | 99%
Cc1cc(C)cc(Nc2cc(C)nc3nc(C(F)(F)F)nn23)c1 | 41.5%
Cc1ccc(N2C3c4ccccc4N(S(=O)(=O)c4ccc(C)cc4)C2c2ccccc2N3S(=O)(=O)c2ccc(C)cc2)cc1 | 101%
CCOC(=O)c1ccc(NC(=O)NC2=NCCS2)cc1 | 106%

The compounds below were run on SNB-75 CNS in the same assay as above. Conditions: 10 µM unless noted.

SMILES | growth
[O-]/[N+](=C\c1ccccc1)CC1(O)CCCCC1 | 81.1%
CC(=O)O[C@H]1[C@H](CC#CC#CC[C@@H]2C[C@]3(C)[C@H]4CC=C5[C@H]6[C@@H](C)[C@H](C)CC[C@]6(C(=O)NCCCCCCCCN)CC[C@@]5(C)[C@]4(C)CC[C@H]3C(C)(C)[C@H]2OC(C)=O)C[C@]2(C)[C@H]3CC=C4[C@H]5[C@@H](C)[C@H](C)CC[C@]5(C(=O)NCCCCCCCCN)CC[C@@]4(C)[C@]3(C)CC[C@H]2C1(C)C | 94.7%
N#Cc1c(N)c(C(=O)c2ccc3c(c2)OCCO3)n2c1CCCC2 | -1.33% (active)
Cc1c(O)c(=O)n(-c2ccccc2)n1C | 98.3%
COc1ccc2[nH]c(O)c(/C=c3/ccc4c(c3)N=C(c3ccc(C(F)(F)F)cc3)N=4)c2c1 | 60.7%
COc1ccc(/C=C/C(=O)c2ccc(NC(=O)CSc3nnc(-c4ccc(OC)cc4)n3-c3ccccc3)cc2)cc1 | 91.7%
N=C(N)c1ccc(-c2ccc(-c3cc(Cl)cc(Cl)c3)o2)nc1 | -90.7% (active)
CN(C)c1ccc(N2Cc3ccccc3OC3=C2C(=O)c2c(O)ccc(O)c2C3=O)cn1 | 0.378% (active)
COc1ccccc1/C=N\NC(=S)Nc1ccc(F)cc1 | 84.4%
FC(F)(F)C1=NNC(c2ccc3ccccc3c2)=NN1 | 80.3%
CCCC(CCC)NCC(O)c1cc(-c2ccc(C(F)(F)F)cc2)nc(C(F)(F)F)c1 (stereo not drawn) | -3.88% (active)
CCOC(=O)c1c(NC(=O)c2ccccc2)sc2c(O)c(CN(CC)CC)ccc12 | -26.2% (active)
CCOC(C)(c1ccc(Cl)cc1)C1CCNCC1 (stereo not drawn) | 82.2%
O=S(=O)(NCC[C@@H]1C[C@H]1c1ccc2ccccc2c1)c1ccc(C(F)(F)F)cc1 | 73.6%
CC(CN1CCN(C)CC1)CN1c2ccccc2Sc2ccc(C(F)(F)F)cc21 (stereo not drawn) | 45.5%
NC(=S)N/N=C(/c1cccs1)C1CC1 | 77.2%
COc1cc(C2Nc3ccccc3S2)cc(CN2CCOCC2)c1O (stereo not drawn) | 46%
O=[N+]([O-])c1cccc([I+]c2ccccc2)c1 | 46.9%
C=CCn1c(SCC(=O)Nc2ccc(/C(C)=N\O)cc2)nnc1-c1cc(-c2ccccc2)nc2ccccc12 | 58.3%
C=CC[C@]1(O)CC[C@H]2[C@@H]3CCc4cc(O)ccc4[C@H]3CC[C@@]21C | 75.7%

SMILES | growth
CC(=O)c1c(O)c(C)c(O)c2c1OC1=CC(=O)/C(=C(/C)N)C(=O)C12C (stereo not drawn) | 91.5%
COc1c(B(O)O)cccc1-c1nc2c(F)cc3n[nH]c(C)c3c2c2c1CCCC2 | -21.6% (active)
CCCCNCC(O)c1cc(-c2ccc(C(F)(F)F)cc2)nc(-c2ccc(C(F)(F)F)cc2)c1 (stereo not drawn) | -85% (active)
Oc1[nH]c2ccc(Cl)cc2c1/C=c1/ccc2c(c1)N=C(c1ccc(F)cc1)N=2 | 55.6%
COc1ccc(C(=O)c2c(N)nc3n2CCCC3)cc1OC | 85.1%
CCOC(=O)Nc1ccc2nc(-c3cscn3)[nH]c2c1 | 33.1%
CCOC(=O)C(Nc1ccccc1)C(=O)OCC | 85%
CN1CCN(Cc2ccc(NC(=O)c3cncc(C#Cc4ncc5ccccn45)c3)cc2C(F)(F)F)CC1 | 34.3%
COS(=O)(=O)CCN(CCOS(C)(=O)=O)S(C)(=O)=O | 90.4%
O=C(c1ccccc1)N(CCCCl)C(=O)N(CCCCl)C(=O)c1ccccc1 | 104%
OC(c1cc2cc(Cl)ccc2c2cc(C(F)(F)F)ccc12)C1CCCCN1 (stereo not drawn) | -90% (active)
CC(C)CC(NC(=O)C(CCCN=C(N)N)NC(=O)OCc1ccccc1)C(=O)NC(CNC(=O)/C=C/c1ccccc1)C(C)C (stereo not drawn) | 84.5%
CCn1c(CN2CCN(Cc3ccccc3)CC2)nc2cc(NC(=O)c3cccs3)ccc21 | -96.6% (active)
COc1cc(C)cc2oc3oc(=O)c(-c4csc(-c5cc6ccccc6oc5=O)n4)cc3c(=O)c12 | 113%
OC(c1cc2c(Cl)cc(Cl)cc2c2cc(C(F)(F)F)ccc12)C1CCCCN1 (stereo not drawn) | -91% (active)
N#CC1=C(N)Oc2nc[nH]c(=O)c2C1c1cccs1 (stereo not drawn) | 92.6%
Cc1cc(C)cc(Nc2cc(C)nc3nc(C(F)(F)F)nn23)c1 | 61.6%
Cc1ccc(N2C3c4ccccc4N(S(=O)(=O)c4ccc(C)cc4)C2c2ccccc2N3S(=O)(=O)c2ccc(C)cc2)cc1 | 89.5%
CCOC(=O)c1ccc(NC(=O)NC2=NCCS2)cc1 | 21.5%
